The values that follow come from PubChem BioAssay (Tox21).

Results filed as inconclusive are left out. Entries that show only a call come without a potency. The source made the active and inactive calls. Calls come from the whole dose curve; as a rule, active = well fitted cell-killing curve with a large enough effect in the repeat runs; inconclusive = weak or mixed curves, or effect the other way; inactive = flat fitted curve, though single readings scatter.
Potency is the fitted concentration of half-maximal effect.

The nature of the assay: cAMP Responsive Elements (CRE) small molecule agonists, cell-based qHTS assay: qHTS cell viability counter screen (AID 2060914). Note: nearly all actives have a fitted effect of over 50% in size. The conditions noted are these: CRE-bla HEK293T viability, CellTiter-Glo luminescence, 5 h; series mostly up to 92.4 µM. The procedure, abridged:
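Cells are seeded and incubated 18 h, treated with compounds in DMSO for 3 h, read for the bla reporter, then given CellTiter-Glo; luminescence is measured after 30 min at room temperature.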
On the technique in general: In qHTS, concentration-response curves come from the screen itself.
`CCCCCCCCCCCCOC(=O)c1ccc(O)cc1`: the Potency result is “inactive”.
In the case of `CC1(COc2ccc(CC3SC(=O)NC3=O)cc2)CCCCC1` (stereo not given) it was “inactive”; in that of `CCCCCCCCCCCCN`, “inactive”; in that of `CCN(CC)CCOC(=O)c1ccc(N)cc1`, “inactive”.
In the case of `CN1CN(C)CN(C)C1` it was “inactive”.
The same measure for `CN(C)C(C)(C)CO`: “inactive”; for `Cc1[nH]cnc1C[C@H]1CCc2c(C)c3ccccc3n2C1=O`: “inactive”.
On to `CCCCOC(=O)C(C)O` (stereo not given), for which the Potency result was “inactive”.
The same measure for `OCCC(F)(F)C(F)(F)C(F)(F)C(F)(F)C(F)(F)C(F)(F)F`: “inactive”; for `C[N+]12CCC(CC1)C(OC(=O)C(O)(c1ccccc1)c1ccccc1)C2` (stereo not given): “inactive”; for `NC(=NCCCCCCN=C(N)/N=C(\N)Nc1ccc(Cl)cc1)/N=C(\N)Nc1ccc(Cl)cc1`: 48.1 µM (active).
As to `Clc1ccc(Cl)c(Cl)c1Cl`, the Potency result was “inactive”.
For `Cc1ccc2c(c1)CCCN2`, the Potency result is “inactive”.
As to `CCCCC(=O)O`, the Potency entry is “inactive”.
Regarding `Cc1cc(C)cc(N)c1`, the Potency entry is “inactive”.
Take `C=C(C)c1cccc(C(=C)C)c1`: the Potency entry was “inactive”.
`CC(=O)OC(C)OC(C)=O`: the Potency result was “inactive”.
Regarding `OC(Cn1cncn1)(Cn1cncn1)c1ccc(F)cc1F`, the Potency result is “inactive”.
Turning to `C=C(C)C(=O)NCCC[N+](C)(C)C`, the Potency entry is “inactive”.
In the case of `O=C1c2ccccc2C(=O)N1CCl` it was “inactive”.
Take `Oc1cc(O)c(Cl)cc1Cl`: the Potency result is “inactive”.
On to `O=c1c(O)c(-c2ccc(O)c(O)c2)oc2cc(O)cc(O)c12`, for which the Potency result is “inactive”.
As to `O=C1CCCCCCCCCCCCCCO1`, the Potency entry is “inactive”.
Regarding `O=C(Nc1cccc(C(F)(F)F)c1)c1cc(Br)cc(Br)c1O`, the Potency is 27.3 µM (active).
In the case of `NCCNCCN`, the Potency entry was “inactive”.
Turning to `CC(C)=CCC/C(C)=C/CO`, the Potency result is “inactive”.
For `CCCCc1nc(Cl)c(CO)n1Cc1ccc(-c2ccccc2-c2nn[nH]n2)cc1`, the Potency result is “inactive”.
With `CCC(=O)/C=C/c1ccc(OC)cc1`, the Potency result is “inactive”.
Take `CC(C)CCCCOC(=O)c1ccccc1C(=O)OCCCCC(C)C`: the Potency result is “inactive”.
Regarding `O=c1c2ccccc2nnn1CCl`, the Potency result is “inactive”.
In the case of `CCCCCCCCOc1ccc(C(=O)c2ccccc2)c(O)c1` it was “inactive”; in that of `CCCCN(C)C`, “inactive”.
Regarding `CCOC(=O)CC(=O)OCC`, the Potency result was “inactive”.
In the case of `CO/N=C(/C(=O)N[C@@H]1C(=O)N2C(C(=O)O)=C(Cn3nnc(C)n3)CS[C@H]12)c1csc(N)n1`, the Potency result is “inactive”.
`CC(N)C12CC3CC(CC(C3)C1)C2` (stereo not given): the Potency entry was “inactive”.
In the case of `CCCCCOC(=O)Nc1nc(=O)n([C@@H]2O[C@H](C)[C@@H](O)[C@H]2O)cc1F` it was “inactive”; in that of `Cc1onc(-c2c(Cl)cccc2Cl)c1C(=O)N[C@@H]1C(=O)N2[C@@H]1SC(C)(C)[C@@H]2C(=O)O`, “inactive”.
The same measure for `CC1=CCC(=C(C)C)CC1`: “inactive”; for `CC1(C)[C@@H](O)CC[C@]2(C)[C@H]3C(=O)C=C4[C@@H]5C[C@@](C)(C(=O)O)CC[C@]5(C)CC[C@@]4(C)[C@]3(C)CC[C@@H]12`: “inactive”.
In the case of `Cc1cc(S(=O)(=O)O)c(N)cc1Cl` it was “inactive”.
